From PubChem BioAssay
AmpC det inh = Promiscuous and Specific Inhibitors of AmpC Beta-Lactamase (assay with detergent); Potency, µM (doses to about 28.7 µM), inactives show top-dose activity change, negative = inhibition; purified AmpC, nitrocefin hydrolysis with detergent; P00811; 0.09% of 71,000 active; AID 584, 2007; active means well fitted curve in the direction sought with a large enough effect; inconclusive means small, poorly fitted or top-dose-only effect; further: on the % scale 0 is the no-effect control and ±100 the full control effect
Target sequence (P00811 whole entry, looked up): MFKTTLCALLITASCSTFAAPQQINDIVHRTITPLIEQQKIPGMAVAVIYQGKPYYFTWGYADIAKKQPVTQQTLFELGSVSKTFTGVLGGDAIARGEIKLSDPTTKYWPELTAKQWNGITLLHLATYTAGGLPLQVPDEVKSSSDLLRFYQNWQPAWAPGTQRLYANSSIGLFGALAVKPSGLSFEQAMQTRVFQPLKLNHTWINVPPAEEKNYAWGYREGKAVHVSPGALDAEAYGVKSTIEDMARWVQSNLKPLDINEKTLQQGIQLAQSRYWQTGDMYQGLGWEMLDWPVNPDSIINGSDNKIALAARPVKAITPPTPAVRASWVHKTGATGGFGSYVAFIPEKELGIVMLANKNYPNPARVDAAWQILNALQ
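E. coli AmpC (5.3 nM) in 20 mM phosphate pH 7.0 with 0.01% Triton X-100, preincubated 15 min RT with compound; nitrocefin (2 uL of 800 uM stock) hydrolysis followed by 480 nm absorbance every 20 s over 4 min.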
Prx2 Sm inh = Schistosoma Mansoni Peroxiredoxins (Prx2); S. mansoni Prx2 activity coupled to TGR/GSH (TGR is thioredoxin glutathione reductase), NADPH fluorescence loss, qHTS; Potency, µM; 0.07% of 65,000 active
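qHTS, coupled TGR/Prx2 format; 15 min compound preincubation at RT; reaction started with H2O2 (2.5 mM aliquot); kinetic NADPH fluorescence decrease, ex 365/em 450 nm.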
LT uptake inh = qHTS Assay for Anthrax Lethal Toxin Internalization; 0.67% of 70,000 active; Cells, anthrax lethal toxin internalization, FRET ratio (460/530); Potency, µM (top dose mostly 40 µM), inactives show at the top dose activity change, negative = inhibition, most hits filed as inhibitors; further: on the % scale 0 is the no-effect control and ±100 the full control effect; nearly all actives have a fitted effect of over 50% in size
AmpC inh no det = Promiscuous and Specific Inhibitors of AmpC Beta-Lactamase (assay without detergent); 1.8% of 71,000 active; AmpC nitrocefin hydrolysis, absorbance 480 nm, no detergent; P00811; Potency, µM (titrated, usually from 28.7 µM), for inactives: top-dose activity change, negative = inhibition; further: % of control where 0% means no effect
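Enzyme, pH 7.0 phosphate. Compound titrations were pre-incubated with AmpC for 15 min at room temperature before nitrocefin (stock 800 uM) addition; product formation was recorded at 480 nm every 20 s for 4 min.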
The depositor's hits bear a star; ? = inconclusive; . = not tested or not shown; ! = not active in a repeat; [ ] = dose if it differs, or a comment. The list is not random: actives were taken first. Their share in the collection is about 2.4%. Unless noted, the call rests on the fitted dose curve. Potency means the concentration at half of the fitted maximal effect.

SMILES | AmpC det inh | Prx2 Sm inh | LT uptake inh | AmpC inh no det
COc1ccc2c(CC(=O)Nc3ccc(OC)c(NS(=O)(=O)c4ccc(F)cc4)c3)coc2c1 | -3% | >57 | 10µM* | ?
O=C(Nc1ccc2c(c1)OCO2)C1CCN(S(=O)(=O)c2cccs2)CC1 | 10% | >57 | -10% | ?
Cc1cc(N2CCN(C3CCCC3)CC2)n2nc(C)c(-c3ccccc3)c2n1 | -1% | >57 | -12% | 106%
CCN(CCCNC(=O)Cn1ncc2c(=O)oc3ccccc3c21)c1cccc(C)c1 | 12% | >57 | -16% | 2µM*[single pt active]
COc1ccccc1NC(=O)N1CCN(c2ccc3nncn3n2)CC1 | 15% | >57 | 6% | 4µM*[single pt active]
COc1ccc(-c2cc(=O)c3c(O)cc(O)cc3o2)cc1 | -5%[12.8 µM] | >57 | -5%[3.58 µM] | -20%[12.8 µM]
O=C(CSc1nnc(-c2cc3ccccc3cc2O)n1Cc1ccco1)c1ccc(F)cc1 | 22% | >57 | ? | 10µM*
COc1ccc(Cl)cc1N=Nc1ncc[nH]1 | 3% | >57 | -3% | 1%
Cc1nnc2ccc(N3CCC(C(N)=O)(N4CCCCC4)CC3)nn12 | 12% | >57 | -6% | 4µM*[single pt active]
Cc1cc(C(=O)NCCN2CCCCC2C)n(-c2ccccc2)n1 (configuration not stated) | 5% | >57 | -4% | -14%
Cc1nn(-c2ccccc2)c(Cl)c1C(=O)N1CCN(c2ncnc3c2cnn3-c2ccccc2)CC1 | -3% | >57 | 6.3µM* | 134%
O=C(NCCN1CCc2ccccc2C1)Nc1ccc(F)cc1 | 5% | >57 | ? | 4µM*[single pt active]
COc1cc2c(O)c3c(c(-c4ccc5c(c4)OCO5)c2cc1OC)C(=O)OC3 | 4% | >57 | 0.02µM* | 6%
NC(=O)c1ccsc1NC(=O)COC(=O)c1ccccc1NCc1ccco1 | 3% | >57 | ? | 5µM*
COCCCNC(=O)c1ccc(CS(=O)(=O)c2ccc(OC)cc2)o1 | 12% | >57 | -11% | 4µM*[single pt active]
COc1cc2c(cc1OC)-c1nnnn1C(C)(C)C2 | -4% | . | -13% | 11%
Cc1nc2c(OCc3ccccc3)cccn2c1CC#N | 1% | >57 | -2% | 18%
Cc1cc(NC(=O)c2cc(CC(C)C)on2)no1 | 12% | >57 | -17% | 4µM*[single pt active]
CCn1c2ccccc2c2cc(NC(=O)CSc3nnnn3-c3ccccc3)ccc21 | 1% | >57 | . | 10µM*
N#Cc1c(-c2ccccc2)no[n+]1[O-] | 0% | 8.7* | -5% | 3%
C=C[C@]1(C)C[C@H](OC(=O)CO)[C@]2(C)C3C(=O)CC[C@]3(CC[C@H]2C)[C@H](C)[C@H]1O (some centres not stated) | -6%[5.75 µM] | >57 | -11%[8 µM] | 3%[5.75 µM]
COc1ccccc1CNC(=O)c1cc2sccc2n1C | -1% | >57 | ? | 16%
O=C(Nc1ccccc1)N1CCN(Cc2ccc3c(c2)OCO3)CC1 | 13% | >57 | 7% | 4µM*[single pt active]
O=c1cnc2cnc(Oc3ccccc3)nc2n1Cc1ccc(F)cc1 | -2% | >57 | -5% | 87%
[Cd+2].[Cl-].[Cl-] | 10% | . | ? | -8%
SMILES | AmpC det inh | Prx2 Sm inh | LT uptake inh | AmpC inh no det
COc1ccccc1CN1CC[C@@]2(CCCN(C(=O)c3cccn3C)C2)C1 | -13% | >57 | 1% | 103%
CCCCN(C)C(=O)C(Cc1ccccc1)NS(=O)(=O)c1ccc2c(c1)CCC(=O)N2 (configuration not stated) | 11% | >57 | 9% | 4µM*[single pt active]
Cc1cc(Br)ccc1OCC(=O)N(Cc1nc(-c2ccccc2)no1)C(C)C | 3% | >57 | ? | 21%
COc1ccc2[nH]cc(CCNc3ccnc(-c4ccoc4)n3)c2c1 | 10% | >57 | ? | -23%
Cc1cc(C)cc(OCC(=O)Nc2cccc(-c3nnc(-c4ccco4)o3)c2)c1 | -2% | >57 | -10% | 29%
COc1ccccc1C(=O)Nc1ccc2c(c1)OCCO2 | -1% | >57 | 1% | -2%
CC[C@@H](c1ccccc1)n1c(=O)n2n(c1=O)[C@H]1[C@H](O)[C@H]3O[C@@H]3/C(=N/OCc3ccccc3)[C@@H]1CC2 | . | . | -7%[8 µM] | .
COc1ccc(-c2nc3cnc(N4CCOCC4)nc3n(Cc3cccs3)c2=O)cc1 | 21% | >57 | -5% | 13%
c1ccc(-c2ccc(N3CC4(CCNCC4)C3)cc2)cc1 | -3% | >57 | 13µM* | 82%
CC1CCN(C(=O)CN2C(=O)C(=O)c3ccccc32)CC1 | 10% | >57 | 6% | 4µM*[single pt active]
CC(=O)N(OCc1ccccc1)[C@@H]1c2cc(C#N)ccc2OC(C)(C)[C@H]1O | . | . | 4% | .
COc1ccc(NC(=O)N2CC3(CCN(C(=O)c4c(C)noc4C)CC3)C2)cc1 | 13% | >57 | 1% | 12%
CCOC(=O)N1CCN(c2c(N3CCN(c4ccccn4)CC3)c(=O)c2=O)CC1 | 13% | >57 | -10% | 4µM*[single pt active]
COc1ccccc1S(=O)(=O)Cc1ccc(C(=O)NCCN(C)C)o1 | 5% | >57 | -13% | -2%
CCOC(=O)C(C(=O)OCC)c1cc(Br)c2noc3c2c1C(=O)c1ccccc1-3 | 3% | 0.53* | ? | -4%
CC(=O)c1cc(C)oc1C | 9% | . | 12% | 0%
CC(C)(C)NC(=O)C(c1ccc(I)cc1)N(CCN1CCOCC1)C(=O)CCCNC(=O)c1ccccc1 (configuration not stated) | 10% | . | 9% | 132%
COc1ccc2c(c1)CCc1c(C(=O)Nc3cc(C)n(Cc4ccc(Cl)cc4)n3)noc1-2 | -3% | >57 | 5% | 7.9µM*
O=C1/C(=C/c2ccccc2)[C@@H](NC2CCCCC2)c2ccccc21 | -2%[5.75 µM] | . | 4µM* | 9%[5.75 µM]
COc1ccc(C2CC(c3ccc(F)cc3)Nc3nc(N)nn32)cc1 (configuration not stated) | 14% | >57 | ? | 4µM*[single pt active]
CCOC(=O)CCCN | -2%[5.75 µM] | >57 | -8%[8 µM] | 4%[5.75 µM]
NC=O | 9% | . | 4% | -10%
